HTR2A ag = agonists of mouse serotonin 5-HT2A receptor (HTR2A). activation, % at 7.6 µM. CHO-K1 mHTR2A beta-arrestin complementation, luminescence; percent of 30 µM serotonin response. AID 624169. actives 0.66% (n = 360,000);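 active means activation above a run cutoff, the mean activation of all tested compounds plus 3 SD, cut at about 14% in these data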;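 further: 0% = plate median of compound wells and 100% = 30 µM serotonin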
Target sequence (P35363 whole entry, looked up): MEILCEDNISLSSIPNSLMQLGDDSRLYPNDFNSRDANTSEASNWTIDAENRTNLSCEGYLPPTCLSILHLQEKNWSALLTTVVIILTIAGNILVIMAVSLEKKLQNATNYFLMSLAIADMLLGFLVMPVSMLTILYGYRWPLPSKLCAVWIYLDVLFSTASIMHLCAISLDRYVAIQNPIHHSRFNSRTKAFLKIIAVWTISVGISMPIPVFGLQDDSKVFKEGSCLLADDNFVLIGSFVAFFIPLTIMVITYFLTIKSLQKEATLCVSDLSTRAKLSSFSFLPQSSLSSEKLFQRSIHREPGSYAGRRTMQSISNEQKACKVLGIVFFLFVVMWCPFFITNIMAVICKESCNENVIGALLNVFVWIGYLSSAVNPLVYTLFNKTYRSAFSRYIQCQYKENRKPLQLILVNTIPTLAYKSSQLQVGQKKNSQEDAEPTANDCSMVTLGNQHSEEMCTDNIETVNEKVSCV
B2AR ag = agonists of human beta-2 adrenergic receptor inducing internalization. actives 0.43% (n = 340,000). P07550. response, % (concentration not given with the values). AID 504454. Am2.2-beta2AR cells, FAP receptor internalization, flow cytometry;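 active means response above a set limit, near 3 SD of response in nonfluorescent compounds, cut at about 42% in these data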
Exocytosis inh = blocks lytic granule exocytosis | TALL-104 LAMP-1 surface exposure, flow cytometry; cells stimulated with thapsigargin and PMA | actives 0.66% (n = 360,000) | inhibition, % at 10 µM | AID 651702;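 active means inhibition above about 55%, limit read from the data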
NTR1 ag = NTR1 (human) agonism; P30989; NTR1-U2OS beta-arrestin-GFP spot imaging, agonist mode; activation, % at 20 µM; actives 0.17% (n = 330,000); AID 493036;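 active means activation at or above 40% of the spot to cytoplasm intensity ratio, with at least 20 cells analyzed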;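 further: 0% = DMSO without peptide and 100% = 100 nM NTR1 peptide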
ABHD5 PLIN5 PPI = blocks binding of human ABHD5 to perilipin-5. Split G. princeps luciferase complementation, luminescence, 4 h. Q00G26+Q8WTS1. inhibition, % at 4 µM. actives 0.78% (n = 360,000). AID 602281;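 active means inhibition above the mean inhibition across every tested compound plus 3 SD, cut at about 22% in these data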;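 further: 0% = DMSO only wells and the 100% control is not disclosed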
Numbers without * were called inactive; nt = no result given. In the library only some 2.3% were active in any assay of this set; here they are far more common.

SMILES | HTR2A ag | B2AR ag | Exocytosis inh | NTR1 ag | ABHD5 PLIN5 PPI
O=[N+]([O-])c1ccc(N=Nc2c(Cl)cc(O)cc2Cl)cc1 | 8 | 55* | 79* | nt | 3
CC1(C)CC[C@]2(C(=O)O[C@@H]3OC(CO)[C@@H](O)[C@H](O)[C@H]3O)CC[C@]3(C)C(=CCC4[C@@]5(C)CC[C@H](O[C@@H]6OC(C(=O)O)[C@@H](O)[C@H](O)[C@H]6O)C(C)(C)C5CC[C@]43C)[C@@H]2C1 (stereo partly drawn) | 6 | 0 | 2 | 1 | 4
COc1cc2c(cc1OC)C(=O)N1[C@H]3c4ccccc4OC[C@@H]3[C@H](c3ccccc3)[C@]1(C)C(=O)N2 | -1 | 6 | 65* | 2 | -2
CCN1CCN(c2ncnc3scc(-c4ccc(C)c(C)c4)c23)CC1 | 3 | 8 | 82* | 3 | -1
O=C(CCNc1ccc(Br)cc1)c1cccc([N+](=O)[O-])c1 | 1 | 7 | 86* | -1 | 1
Cc1cc(C)c(C(=O)/C=C/c2ccc(C(C)C)cc2)c(=O)[nH]1 | -7 | 6 | -3 | 8 | 37*
Brc1cc2c(cc1Br)OCCOCCOCCO2 | 4 | -4 | 4 | 3 | 3
Cc1ccc(-c2nnc(SCC(=O)NC3CC3)n2N)cc1 | -2 | -3 | -3 | 2 | -7
Cn1c(SCC(=O)N/N=C/C=C/c2ccccc2[N+](=O)[O-])nc2ccccc21 | -2 | -6 | 0 | 0 | 2
Fc1ccc(CSc2nnc(-c3cccnc3)n2Cc2ccco2)cc1 | 1 | -3 | 3 | 2 | 16
O=C/C=C/c1c(-c2ccccc2)cc2oc3ccccc3cc1-2 | 0 | 64* | 53 | 4 | 2
COc1cc2nc(SCc3ccc(Cl)cc3Cl)n(Cc3cccs3)c(=N)c2cc1OC | 0 | 0 | 2 | 11 | -6
CCOC(=O)C1=C(C)NC(=O)NC1/C=C/c1ccccc1OC (stereo not drawn) | -4 | -2 | 0 | 0 | 2
Cc1ccc(-c2nnc(COc3cccc(-n4cnnn4)c3)o2)cc1 | 0 | -12 | -7 | 0 | 4
COc1ccccc1NC(=O)C1=C(C)N(c2ccccc2)C(=S)NC1c1cccc(C(F)(F)F)c1 (stereo not drawn) | -2 | 8 | -2 | -2 | 4
C[C@H](CO)N1C[C@H](C)[C@@H](CN(C)C(=O)NC2CCCCC2)Oc2ccc(NC(=O)CCC(F)(F)F)cc2C1=O | 1 | -2 | 4 | 0 | 11
Cc1nc(-c2ccccc2)sc1C(=O)NS(=O)(=O)c1ccc(CN2CCN(c3ccccc3)CC2)cc1 | -1 | nt | -12 | nt | -3
CCCN1C(=O)CC(Sc2ncccc2C(=O)O)C1=O (stereo not drawn) | -1 | -4 | -2 | 1 | -5
CCCSc1nnc(CNS(=O)(=O)c2ccc(C)cc2)n1C | 8 | 3 | -1 | 0 | 22*
NS(=O)(=O)c1ccc(N/N=C/c2cn(-c3ccccc3)nc2-c2ccccc2)c([N+](=O)[O-])c1 | -2 | 81* | -4 | 22 | -2
COc1ccc2nc3cc(Cl)ccc3c(C#N)c2c1 | 1 | 0 | 0 | 5 | 0
O=c1c2c3nc4ccccc4nc3n(-c3ccc4c(c3)OCCO4)c2ncn1C1CCCC1 | 1 | 53* | 0 | 5 | -1
CCNC(=O)c1cc2c(=O)n3cccc(C)c3nc2n(Cc2ccc(C)cc2)c1=N | 3 | 51* | 21 | 7 | 11
CCCCN1C(=O)Cc2c1nc(N)c1c(N)nc(N(CCC)CCC)c(C#N)c21 | 1 | 3 | 72* | nt | -13
Cc1cc(C)nc(NC(=O)CSc2nc3ccccc3s2)n1 | -2 | 0 | -2 | 0 | -5
SMILES | HTR2A ag | B2AR ag | Exocytosis inh | NTR1 ag | ABHD5 PLIN5 PPI
Cc1ccccc1N(CC(=O)Nc1ccc(S(=O)(=O)N2CCOCC2)cc1)S(C)(=O)=O | -2 | 4 | -3 | 2 | 3
Cc1ccc2nc(/C(C#N)=C\c3ccc([N+](=O)[O-])o3)[nH]c2c1 | 12 | -364 | 62* | -3 | -10
CC1C/C(=C/c2ccccn2)C(=O)/C(=C/c2ccccn2)C1 (stereo not drawn) | -1 | 17 | 11 | 9 | 76*
Nn1c(SCC(=O)Nc2nccs2)nnc1-c1ccccn1 | 3 | 1 | -3 | 0 | 0
S=C(Nc1ccc(Br)cc1Cl)NN1CCOCC1 | 1 | 4 | -1 | -1 | 5
CC(=O)C(C(C)=O)c1c(Cl)c(O)c(O)c2c(C(=O)c3ccccc3)coc12 | -5 | 2 | 91* | 12 | -6
Cc1ccc(-n2c(-c3ccc(Br)cc3)c[n+]3c2CCc2ccc4cccnc4c2-3)cc1 | 5 | -5 | 72* | nt | 20
O=C(OCn1ncc(Br)c(Br)c1=O)c1ccccc1Cl | -8 | 49* | 98* | -1 | 10
O=C(OCn1ncc(Cl)c(Cl)c1=O)c1cccc(C(F)(F)F)c1 | -3 | 42 | 9 | 16 | 4
CC(C)NC(=O)CSc1ccccc1C(=O)N1CCN(S(=O)(=O)Cc2ccccc2)CC1 | 1 | 4 | -2 | 0 | -1
O=c1cc2oc3cc(O)c(O)cc3c(-c3ccccc3[N+](=O)[O-])c-2cc1O | 6 | -7 | -4 | 1 | 11
CCOC(=O)C1CCN(C(=O)Nc2ccc3nc(-c4ccco4)c(-c4ccco4)nc3c2)CC1 | 5 | 20 | -1 | -1 | 31*
CCOc1ccc(/C=C2\SC(N3CCc4ccccc4C3)=NC2=O)cc1 | 0 | 68* | -1 | 22 | -1
O=C(/C=C/c1cn(-c2ccccc2)nc1-c1cccnc1)c1ccco1 | -2 | 81* | 12 | 6 | 13
CCCN1C(=O)/C(=C/c2ccc(C)o2)SC1=Nc1ccc(OCC)cc1 | 3 | -1 | 70* | 4 | 8
O=C(Cn1ccc2ccccc2c1=O)N1CCN(c2cccc(Cl)c2)CC1 | 3 | 5 | -2 | -1 | 22*
N#C/C(=C\c1cccs1)C(=O)c1ccccc1Cl | nt | 54* | nt | 35 | nt
COc1ccc(CN2C[C@@H](CO)O[C@@H](n3cnc4c(N(C)C)ncnc43)C2)cc1 | 4 | nt | 5 | nt | 2
OCc1ccc(-c2cncc3nccn23)cc1 | 2 | nt | -1 | nt | 0
Cc1cc(O)c(C(C)C)cc1C1(c2cc(C(C)C)c(O)cc2C)OC(=O)c2ccccc21 | 0 | 11 | 88* | 22 | 8
COc1cccc(-c2nnc3sc(-c4ccccc4)nn23)c1 | -4 | -19 | 3 | 2 | 1
C=CC#CC[N+]1(CC#Cc2ccccc2)CCOCC1 | 5 | 72* | -1 | nt | 7
COc1ccccc1N=C1NC(=O)/C(=C/c2ccc(N(C)C)cc2)S1 | 2 | -34 | 67* | -3 | 4
CCOC(=O)C1=C(Cc2ccc(Cl)cc2)C(=O)c2ccccc2C1=O | -3 | -335 | 93* | 6 | 42*
CCN=C1SC(CC(=O)NC2CCCCC2)C(=O)N1CC (stereo not drawn) | -5 | 4 | -1 | 2 | -2
